Counter-ions that a name gives are not always drawn.
Each compound was assayed on CLZ3 (HCA2 human fibroblast dual HR-NHEJ reporter) (assay: NHEJ repair efficiency (GFP+ cells) relative to control (log10 fold); higher = more non-homologous end joining). Settings: 5 µM; doxycycline 0.5 ug/mL.
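Wherever HR repair efficiency (tdTomato+ cells) relative to control is given: compound given one day before doxycycline, which switches on I-SceI endonuclease expression to create double-strand breaks within the integrated reporter.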
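Wherever NHEJ repair efficiency (GFP+ cells) relative to control is given: compound given one day ahead of doxycycline, which switches on I-SceI endonuclease to cut the chromosomally integrated reporter and create DSBs.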

Row | Structure (SMILES) | NHEJ repair efficiency (log10)
1 | COc1cc2c(c(O)c1OC)-c1c(cc(OC)c(OC)c1OC)C[C@@H](C)[C@@H](C)C2 [Schisanhenol] | -0.161
2 | O=C(O)c1ccc(O)c(O)c1 [3,4-Dihydroxybenzoic acid] | 0.00743
3 | COC(=O)C1=CO[C@@H](O[C@@H]2O[C@H](CO)[C@@H](O)[C@H](O)[C@H]2O)[C@@H]2[C@@H](C)[C@@H](O)C[C@H]12 [Loganin] | 0.226
4 | COc1ccc([C@H]2OC[C@H]3[C@@H]2CO[C@H]3c2ccc(O[C@@H]3O[C@H](CO)[C@@H](O)[C@H](O)[C@H]3O)c(OC)c2)cc1OC [Phillyrin] | -0.0633
5 | O=c1cc(-c2ccc(O)cc2)oc2c([C@@H]3O[C@H](CO)[C@@H](O)[C@H](O)[C@H]3O)c(O)cc(O)c12 [Vitexin] | 0.172
6 | CC(=O)O[C@H]1CC(=O)OC(C)(C)[C@@H]2CC(=O)[C@]3(C)[C@H](CC[C@@]4(C)[C@@H](c5ccoc5)OC(=O)[C@H]5O[C@]543)[C@@]12C [Nomilin] | -0.276
7 | CC1OC(OC2C(C)OC(OC(=O)C34CCC(C)(C)CC3C3=CCC5C6(C)CCC(OC7OC(C(=O)O)C(OC8OC(CO)C(OC9OC(CO)C(O)C(O)C9O)C(O)C8O)C(OC8OCC(O)C(O)C8O)C7O)C(C)(C=O)C6CCC5(C)C3(C)CC4)C(OC3OCC(O)C(O)C3OC3OCC(O)C(O)C3O)C2O)C(O)C(OC2OCC(O)C(O)C2O)C1O (configuration not stated) [Gypenoside] | 0.0642
8 | COc1ccc(/C=C/c2cc(O)cc(O[C@@H]3O[C@H](CO)[C@@H](O)[C@H](O)[C@H]3O)c2)cc1O [Rhapontin] | 0.134
9 | O=C(/C=C/c1ccc(O)c(O)c1)O[C@@H]1C[C@](OC(=O)/C=C/c2ccc(O)c(O)c2)(C(=O)O)C[C@@H](O)[C@H]1O [1,3-Di-O-Caffeoylquinic Acid] | -0.263
10 | CC(C)=CCC[C@](C)(O[C@@H]1O[C@H](CO[C@@H]2O[C@H](CO)[C@@H](O)[C@H](O)[C@H]2O)[C@@H](O)[C@H](O)[C@H]1O)[C@H]1CC[C@]2(C)[C@@H]1[C@H](O)C[C@@H]1[C@@]3(C)CC[C@H](O[C@@H]4O[C@H](CO)[C@@H](O)[C@H](O)[C@H]4O)C(C)(C)[C@@H]3CC[C@]12C [Gypenoside Xvii] | 0.0522
11 | COc1cc2ccc(=O)oc2c(OC)c1O [Isofraxidin] | -0.0516
12 | COc1cc2c(cc1OC)[C@@H](Cc1ccc(Oc3cc(C[C@@H]4c5cc(OC)c(OC)cc5CCN4C)ccc3O)cc1)N(C)CC2 [Dauricine] | -0.0332
13 | CC(C)(O[C@@H]1O[C@H](CO)[C@@H](O)[C@H](O)[C@H]1O)[C@H]1Cc2cc3ccc(=O)oc3cc2O1 [Nodakenin] | -0.0969
14 | O=C(/C=C/c1ccc(O)c(O)c1)OC1(C(=O)O)C[C@@H](O)C(O)[C@H](O)C1 (some centres not stated) [1-Caffeoylquinic Acid] | -0.0477
15 | C[C@@H](CC[C@@]1(O)O[C@H]2C[C@H]3[C@@H]4CC[C@@H]5C[C@@H](O[C@@H]6O[C@H](CO)[C@H](O)[C@H](O)[C@H]6O[C@@H]6O[C@H](CO)[C@@H](O)[C@H](O)[C@H]6O)CC[C@]5(C)[C@H]4CC[C@]3(C)[C@H]2[C@@H]1C)CO[C@@H]1O[C@H](CO)[C@@H](O)[C@H](O)[C@H]1O [Timosaponin b- II] | 0.192
16 | CC1(C)[C@@H](O)CC[C@]2(C)[C@H]3C(=O)C=C4[C@@H]5C[C@@](C)(C(=O)O)CC[C@]5(C)CC[C@@]4(C)[C@]3(C)CC[C@@H]12 [Glycyrrhetinic Acid] | 0.0065
17 | COc1cc(O)c2c(=O)c(-c3ccc(O)cc3)coc2c1 [Prunusetin] | -0.0809
18 | CC[C@H](CC[C@@H](C)[C@H]1CC[C@H]2[C@@H]3CC=C4C[C@@H](O[C@@H]5O[C@H](CO)[C@@H](O)[C@H](O)[C@H]5O)CC[C@]4(C)[C@H]3CC[C@]12C)C(C)C [Daucosterol] | -0.00976
19 | Oc1cc(O)c2c(c1)OC(c1ccc(O)c(O)c1)C(O)C2 (single isomer, unassigned; (+)) [(+)-Catechin] | 0.0406

These compounds were tested on CLZ3 (HCA2 human fibroblast dual HR-NHEJ reporter) (assay: HR repair efficiency (tdTomato+ cells) relative to control (log10 fold); higher = more homologous recombination). Settings: 5 µM; doxycycline 0.5 ug/mL.

Row | Structure (SMILES) | HR repair efficiency (log10)
20 | OC[C@H]1OC(O)[C@@H](O)[C@@H](O)[C@@H]1O (some centres not stated) [Mannose] | 0.0481
21 | c1cc2c(c3c1CC1c4cc5c(cc4CCN1C3)OCO5)OCO2 (configuration not stated) [Tetrahydrocoptisine] | -0.0746
22 | C[C@H]1O[C@@H](O[C@H]2CC[C@@]3(C)[C@@H](CC[C@]4(C)[C@@H]3C=C[C@]35OC[C@@]6(CCC(C)(C)C[C@H]63)[C@@H](O)C[C@]54C)[C@]2(C)CO)[C@H](O)[C@@H](O[C@@H]2O[C@H](CO)[C@@H](O)[C@H](O)[C@H]2O)[C@H]1O [Saikosaponin a] | -0.315
23 | COc1ccc(C2OCC3C(c4cc(OC)c(OC)c(OC)c4)OCC23)cc1OC (configuration not stated) [Magnolin] | -0.00542
24 | CC1(C)CC[C@]2(C(=O)O)CC[C@]3(C)C(=CC[C@@H]4[C@@]5(C)CC[C@H](O)[C@@](C)(CO)[C@@H]5CC[C@]43C)[C@@H]2C1 [Hederagenin] | -0.0988
25 | O=C(O)c1cc(O)c2c(c1)[C@H]([C@H]1c3cc(C(=O)O)cc(O)c3C(=O)c3c(O[C@@H]4O[C@H](CO)[C@@H](O)[C@H](O)[C@H]4O)cccc31)c1cccc(O[C@@H]3O[C@H](CO)[C@@H](O)[C@H](O)[C@H]3O)c1C2=O [Sennoside A] | 0.131
26 | COc1ccc2c(OC)c3ccoc3nc2c1OC [Skimmianine] | 0.00427
27 | C[C@H](CCC(=O)O)[C@H]1CC[C@H]2[C@@H]3CC[C@@H]4C[C@H](O)CC[C@]4(C)[C@H]3C[C@H](O)[C@]12C [Deoxycholic acid] | 0.0026
28 | CC(C)=CCC[C@](C)(O[C@@H]1O[C@H](CO[C@@H]2O[C@H](CO)[C@@H](O)[C@H](O)[C@H]2O)[C@@H](O)[C@H](O)[C@H]1O)[C@H]1CC[C@]2(C)[C@@H]1[C@H](O)C[C@@H]1[C@@]3(C)CC[C@H](O[C@@H]4O[C@H](CO)[C@@H](O)[C@H](O)[C@H]4O[C@@H]4O[C@H](CO)[C@@H](O)[C@H](O)[C@H]4O)C(C)(C)[C@@H]3CC[C@]12C [Ginsenoside Rb1] | 0.217
29 | Cc1ccc(C(C)C)cc1 [p-Cymene] | 0.196
30 | Nc1ncnc2c1ncn2[C@@H]1O[C@H](CO)[C@@H](O)[C@H]1O [Adenosine] | -0.0239
31 | COc1cc2c(cc1OC)-c1cc3ccc(OC)c(OC)c3c[n+]1CC2 [Palmatine hydrochloride] | 0.0612
32 | C[C@@H]1CC[C@]2(C(=O)O[C@@H]3O[C@H](CO)[C@@H](O)[C@H](O)[C@H]3O)CC[C@]3(C)C(=CC[C@@H]4[C@@]5(C)CC[C@H](O)[C@@](C)(CO)[C@@H]5CC[C@]43C)[C@@H]2[C@]1(C)O [Pedunculoside] | 0.237
33 | COc1ccc(-c2oc3cc(O)cc(O)c3c(=O)c2O)cc1 [Kaempferide] | -0.167
34 | C[C@@H]1CC[C@@]2(NC1)O[C@H]1C[C@H]3[C@@H]4CC=C5C[C@@H](O[C@@H]6O[C@H](CO)[C@H](O)[C@H](O[C@@H]7O[C@H](CO)[C@@H](O)[C@H](O)[C@H]7O)[C@H]6O[C@@H]6O[C@@H](C)[C@H](O)[C@@H](O)[C@H]6O)CC[C@]5(C)[C@H]4CC[C@]3(C)[C@H]1[C@@H]2C [Solasonine] | 0.0163
35 | CC[C@H](C)[C@@H]1NC(=O)[C@@H]2CCCN2C(=O)[C@@H]2CCCN2C(=O)[C@@H]2CCCN2C(=O)[C@H](CC(C)C)NC(=O)CNC(=O)CNC(=O)[C@H](Cc2ccccc2)NC1=O [Heterophyllin B] | 0.0454
36 | C=C1C[C@@]23CC[C@H]4[C@@](C)(CCC[C@@]4(C)C(=O)O[C@@H]4O[C@H](CO)[C@@H](O)[C@H](O)[C@H]4O)[C@@H]2CC[C@]1(O[C@@H]1O[C@H](CO)[C@@H](O)[C@H](O)[C@H]1O[C@@H]1O[C@H](CO)[C@@H](O)[C@H](O)[C@H]1O)C3 [Stevioside] | 0.296
37 | O=c1c(-c2ccc(O)cc2)coc2c([C@@H]3O[C@H](CO)[C@@H](O)[C@H](O)[C@H]3O)c(O)ccc12 [Puerarin] | 0.038
38 | CC(C)[C@@H](C)/C=C/[C@@H](C)[C@H]1CC[C@H]2C3=CC=C4C[C@@H](O)CC[C@]4(C)[C@H]3CC[C@]12C [Ergosterol] | 0.141
39 | OC[C@H]1OC(O)[C@H](O)[C@@H](O)[C@H]1O (stereo partly drawn) [D-Galactose] | -0.0597
40 | C/C=C(/C)C(=O)O[C@H]1c2cc(OC)c(OC)c(OC)c2-c2c(cc3c(c2OC)OCO3)C[C@H](C)[C@]1(C)O [Wuweizi Ester B] | 0.0267
41 | COc1cc2c(c(O)c1OC)-c1c(cc(OC)c(OC)c1OC)C[C@@H](C)[C@@H](C)C2 [Schisanhenol] | -0.0391
42 | O=C(O)c1ccc(O)c(O)c1 [3,4-Dihydroxybenzoic acid] | -0.033
43 | COC(=O)C1=CO[C@@H](O[C@@H]2O[C@H](CO)[C@@H](O)[C@H](O)[C@H]2O)[C@@H]2[C@@H](C)[C@@H](O)C[C@H]12 [Loganin] | 0.191
44 | COc1ccc([C@H]2OC[C@H]3[C@@H]2CO[C@H]3c2ccc(O[C@@H]3O[C@H](CO)[C@@H](O)[C@H](O)[C@H]3O)c(OC)c2)cc1OC [Phillyrin] | -0.0538
45 | O=c1cc(-c2ccc(O)cc2)oc2c([C@@H]3O[C@H](CO)[C@@H](O)[C@H](O)[C@H]3O)c(O)cc(O)c12 [Vitexin] | 0.126
46 | CC(=O)O[C@H]1CC(=O)OC(C)(C)[C@@H]2CC(=O)[C@]3(C)[C@H](CC[C@@]4(C)[C@@H](c5ccoc5)OC(=O)[C@H]5O[C@]543)[C@@]12C [Nomilin] | -0.226
47 | CC1OC(OC2C(C)OC(OC(=O)C34CCC(C)(C)CC3C3=CCC5C6(C)CCC(OC7OC(C(=O)O)C(OC8OC(CO)C(OC9OC(CO)C(O)C(O)C9O)C(O)C8O)C(OC8OCC(O)C(O)C8O)C7O)C(C)(C=O)C6CCC5(C)C3(C)CC4)C(OC3OCC(O)C(O)C3OC3OCC(O)C(O)C3O)C2O)C(O)C(OC2OCC(O)C(O)C2O)C1O (configuration not stated) [Gypenoside] | 0.115

Reference: the supplement of paper PMC7380943
